Mito fusion yeast – qHTS Assay for Small Molecule Inhibitors of Mitochondrial Division or Activators of Mitochondrial Fusion. S. cerevisiae fusion-defective mutant growth rescue, CellTiterGlo 48 h. actives 0.23% (n = 320,000). Potency, µM (series often up to 46.1 µM), hits mostly activators; also: nearly all actives have a fitted effect of over 45% in size
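Luminescent cell viability in 1536-well qHTS format served as the measure of rescued growth in ts fusion-mutant S. cerevisiae cultured on non-fermentable YPEG for 48 hours at 37C.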
rTrxR1 inhibitor – qHTS Assay for Inhibitors of Mammalian Selenoprotein Thioredoxin Reductase 1 (TrxR1): qHTS. recombinant rTrxR1, NADPH fluorescence consumption, selenite substrate. Potency, µM (top dose mostly 114 µM), hits mostly inhibitors. actives 1% (n = 390,000); also: nearly all actives have a fitted effect of over 65% in size
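Rat TrxR1 (90 nM in the dispensed reagent) was pre-reduced with 400 uM NADPH for 5 min at room temperature, then incubated with compound for 15 min. After 400 uM selenite was added, NADPH fluorescence (Ex 340/Em 450 nm) was followed for 8 min.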
mIDH1 inhibitor – qHTS for Inhibitors of mutant isocitrate dehydrogenase 1 (IDH1): qHTS | Isocitrate dehydrogenase [NADP] cytoplasmic (Homo sapiens), O75874 | IDH1-R132H enzyme, NADPH consumption, diaphorase/resazurin fluorescence | Potency, µM (top dose mostly 76.6 µM), hits mostly inhibitors | actives 0.093% (n = 390,000) | AID 602179, 2012; also: nearly all actives have a fitted effect of over 65% in size
Target sequence (O75874 whole entry R132H, stated change not applied): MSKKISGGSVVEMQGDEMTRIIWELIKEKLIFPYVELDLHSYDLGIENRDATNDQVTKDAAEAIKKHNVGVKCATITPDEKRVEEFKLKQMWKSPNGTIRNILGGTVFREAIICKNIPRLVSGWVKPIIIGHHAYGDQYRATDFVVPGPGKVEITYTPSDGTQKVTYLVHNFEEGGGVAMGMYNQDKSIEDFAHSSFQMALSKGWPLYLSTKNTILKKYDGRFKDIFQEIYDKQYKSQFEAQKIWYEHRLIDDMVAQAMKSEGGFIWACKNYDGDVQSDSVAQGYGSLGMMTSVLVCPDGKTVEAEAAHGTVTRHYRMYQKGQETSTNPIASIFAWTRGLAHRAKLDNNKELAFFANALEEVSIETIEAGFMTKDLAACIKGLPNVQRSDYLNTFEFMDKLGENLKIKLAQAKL
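IDH1-R132H (0.5 ug/mL) preincubated 30 min with compound, then NADPH (0.016 mM) and alpha-KG (2 mM) added; 80 min at RT, pH 7.5. Remaining NADPH coupled via diaphorase/resazurin to fluorescence (540/590 nm); concentration-response curves normalized to no-enzyme control.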
Nrf2 inh – Nrf2 qHTS screen for inhibitors; A549 ARE-Fluc reporter, luciferase luminescence, 18-24 h; Potency, µM (doses to about 46 µM), most hits filed as inhibitors; actives 2.1% (n = 360,000); AID 504444, 2011; also: nearly all actives have a fitted effect of over 60% in size
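Nrf2 activity is the BugLite luminescence, read 15 min after reagent at room temperature, following CellTiter-Fluor cytotoxicity readout (30 min, 37C). Compound titrations were applied for 18-24 h to 5000 A549 ARE_Fluc cells/well in 5% FBS OPTI-MEM.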
TrxR1 substrate – qHTS Assay for Substrates of Mammalian Selenoprotein Thioredoxin Reductase 1 (TrxR1): qHTS; Thioredoxin reductase 1, cytoplasmic (Rattus norvegicus), O89049; Potency, µM (top dose mostly 114 µM); purified TrxR1 substrate turnover, NADPH consumption readout; actives 0.01% (n = 390,000); also: nearly all actives have a fitted effect of over 50% in size
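Rat TrxR1, dispensed at 90 nM, was prereduced with 400 uM NADPH (final) for 5 min at ~22 deg C, then incubated with compound 15 min before 400 uM selenite. A first-read NADPH fluorescence drop versus no-compound background flagged substrates.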
A549 viability – Nrf2 qHTS screen for inhibitors: counterscreen for cytotoxicity; A549 ARE-Fluc cells, CellTiter-Fluor viability, 18-24 h; Potency, µM (highest dose often 46 µM), most hits filed as inhibitors; actives 0.16% (n = 390,000); AID 504648, 2011
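A549 ARE-Fluc cells in 5% FBS OPTI-MEM, 5000 cells/well, rested 2 h then exposed to compounds in concentration-response for 18-24 h at 37 °C. Viability by CellTiter-Fluor fluorescence (Ex 405/Em 525) after 30 min; luciferase luminescence (BugLite, 15 min, RT) read afterwards.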
Large screens that a line does not name were inactive; ! = a repeat was not active. A selection: hits, their analogues and other compounds. The true share with any hit is near 3.1%. Calls follow the shape of the dose curve; as a rule, active = well fitted curve in the direction sought with a large enough effect; inconclusive = small, poorly fitted or top-dose-only effect, or another doubt; inactive = no such curve, though single readings can be large; an effect the other way counts as inactive or inconclusive.

COc1cccc(-c2cc(C(F)(F)F)nc(-n3cc(Cl)cn3)n2)c1	Nrf2 inh 10.3µM
CCCn1c(CCC(=O)O)ccc1-c1cccs1	rTrxR1 inhibitor 50µM
CC12CC(c3ccccc3O1)N(C(=O)c1ccco1)C(=S)N2c1ccc(F)cc1 (stereo not drawn)	Nrf2 inh 16µM, A549 viability inconclusive
CCOC(=O)c1ccc(N2C(=O)c3n[nH]c(-c4ccco4)c3C2c2ccc(F)cc2)cc1 (stereo not drawn)	rTrxR1 inhibitor inconclusive, Nrf2 inh inconclusive (no result: Mito fusion yeast)
S=c1sc2c(Cl)ncnc2n1-c1ccccc1	rTrxR1 inhibitor 16µM, Nrf2 inh inconclusive
O=C1C(Nc2ccccc2)=CC(c2ccc(O)cc2)N1c1ccccc1 (stereo not drawn)	none
O=C(CSc1nc2ccc(Cl)cc2[nH]1)N1CCN(C(=O)c2ccco2)CC1	rTrxR1 inhibitor 16µM
O=C(NCCn1cc(SCc2cccc(F)c2)c2ccccc21)c1cccc(C(F)(F)F)c1	Nrf2 inh inconclusive (no result: Mito fusion yeast)
COc1ccc(NC(=O)c2cc(-c3ccc(C)o3)nc3ccccc23)cc1OC	rTrxR1 inhibitor 28µM (no result: Nrf2 inh)
Cc1ccc(N2C(=O)c3[nH]nc(-c4ccc(Cl)cc4)c3C2c2ccc(F)cc2)cc1 (stereo not drawn)	Nrf2 inh inconclusive, A549 viability inconclusive (no result: Mito fusion yeast)
CCOC(=O)CCCCC(=O)c1[nH]c(=O)[nH]c1CSc1nc(C)cc(C)n1	none (no result: Nrf2 inh)
Brc1ccccc1-c1nnc(CSc2nncn2-c2ccccc2)o1	none
CC(C)(C)OC(=O)CNC(=O)c1nc[nH]c1C(=O)NCc1ccc(CNC(=O)OC(C)(C)C)cc1	none
COC(=O)C1CCN(C2=C(NS(=O)(=O)c3ccc(Cl)cc3)C(=O)c3ccccc3C2=O)CC1	Nrf2 inh inconclusive
CCc1cc2ccc(C)cc2nc1SCC(=O)N1CCN(C(=O)c2ccco2)CC1	rTrxR1 inhibitor 4µM, Nrf2 inh inconclusive, A549 viability inconclusive
NS(=O)(=O)c1ccc(CCNC(=O)Cn2c(-c3cccs3)cc3ccccc32)cc1	none (no result: Mito fusion yeast)
CCOc1ccc(C(=O)Nc2nnc(SCC(=O)NCC3CCCO3)s2)cc1 (stereo not drawn)	Nrf2 inh inconclusive
CCOC(=O)c1c(C)nc2sc3c(=O)n(-c4ccc(C(C)=O)cc4)nnc3c2c1-c1ccc(Cl)cc1	Nrf2 inh 18.4µM, A549 viability inconclusive
COc1ccccc1C(=O)NC(=S)Nc1ccc(N2CCN(C(=O)c3ccco3)CC2)cc1	Nrf2 inh 21µM
Cc1ccc(SCc2nc(-c3ccc(C(=O)NCc4ccccc4Cl)cc3)oc2C)cc1	Nrf2 inh 15µM (no result: Mito fusion yeast)
CCN(CC)c1ccc(Nc2cc3n(c(=O)n2)CCc2cc(OC)c(OC)cc2-3)cc1	Nrf2 inh 16.4µM
COc1ccc(-n2nc3c(c2NC(=O)CCl)CSC3)cc1	Mito fusion yeast inconclusive, rTrxR1 inhibitor 14µM
COc1cc(OC)cc(C(=O)NC(=S)Nc2ccc3c4c(cccc24)CC3)c1	none (no result: Nrf2 inh)
O=C(/C=C/c1ccc([N+](=O)[O-])cc1)NCc1cccnc1	none
CC(C)Oc1ccc2c(=O)c(-c3ccccc3)coc2c1	Mito fusion yeast 25µM!, Nrf2 inh inconclusive
CCOC(=O)c1ccc(NC(=S)N2CCC(O)CC2)cc1	Nrf2 inh inconclusive
Cc1cccc(NC(=O)c2nc[nH]c2C(=O)NCCCNC(=O)c2[nH]cnc2C(=O)Nc2cccc(C)c2)c1	none (no result: Mito fusion yeast)
CCC(C)N(CC(=O)Nc1cccc(C)c1C)C(=O)CCl (stereo not drawn)	rTrxR1 inhibitor 28µM, Nrf2 inh inconclusive
O=S(=O)(Nc1cccc(F)c1)c1ccc2[nH]c3c(c2c1)CCCCC3	Nrf2 inh inconclusive (no result: Mito fusion yeast)

Source: PubChem
